Results from ChEMBL document CHEMBL1961873, “Compounds: GSK PKIS; Assays: Nanosyn kinase panel” (2012).

These molecules were tested against T1, cGMP-dependent protein kinase 2 (Homo sapiens) (UniProt Q13237). Details: at 0.1 µM.
T1 sequence (whole entry): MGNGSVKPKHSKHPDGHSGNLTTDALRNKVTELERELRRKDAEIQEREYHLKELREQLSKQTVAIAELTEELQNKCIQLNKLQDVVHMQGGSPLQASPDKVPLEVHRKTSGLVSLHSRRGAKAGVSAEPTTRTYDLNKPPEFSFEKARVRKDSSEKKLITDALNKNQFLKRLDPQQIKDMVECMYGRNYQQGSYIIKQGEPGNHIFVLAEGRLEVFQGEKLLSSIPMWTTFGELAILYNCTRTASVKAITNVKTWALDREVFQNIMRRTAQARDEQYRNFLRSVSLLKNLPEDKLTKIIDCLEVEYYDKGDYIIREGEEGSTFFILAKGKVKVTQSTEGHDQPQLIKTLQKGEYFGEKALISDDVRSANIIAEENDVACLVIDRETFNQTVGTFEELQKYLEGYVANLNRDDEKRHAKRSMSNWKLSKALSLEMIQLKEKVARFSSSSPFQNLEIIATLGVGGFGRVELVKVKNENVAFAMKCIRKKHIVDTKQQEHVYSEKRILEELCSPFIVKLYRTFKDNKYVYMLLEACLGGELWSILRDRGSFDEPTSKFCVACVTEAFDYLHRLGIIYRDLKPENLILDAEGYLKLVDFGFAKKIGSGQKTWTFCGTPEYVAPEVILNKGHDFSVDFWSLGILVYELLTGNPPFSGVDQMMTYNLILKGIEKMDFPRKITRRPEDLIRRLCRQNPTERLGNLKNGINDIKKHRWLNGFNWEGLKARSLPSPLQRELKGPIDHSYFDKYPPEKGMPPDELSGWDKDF

Row | Structure (SMILES) | inhibition [%]
1 | NC(=O)Cc1ccccc1Oc1nccc(-c2c(-c3ccc(F)cc3)ncn2C2CCNCC2)n1 | 0.97
2 | C[C@@H](Oc1cc(-n2cnc3ccc(OC4CCN(C)CC4)cc32)sc1C(N)=O)c1ccccc1Cl | 1.43
3 | NS(=O)(=O)c1ccc(N/N=C2\C(=O)Nc3ccc(-c4cnco4)cc32)cc1 | 1.06
4 | NS(=O)(=O)c1ccc(Nc2cc(-c3ccc(O)c(F)c3)n[nH]2)cc1 | -1.16
5 | CCS(=O)(=O)c1ccc(OC)c(Nc2ncc(-c3ccccc3Cl)o2)c1 | 0.72
6 | COc1cc(Nc2ncc3c(C)nc(-c4cccc(C(F)(F)F)c4)n3n2)cc(OC)c1OC | 4.61
7 | Cc1ccc(C(=O)NC2CCC2)cc1-c1ccc(C(=O)NCC2CC2)cc1 | 1.07
8 | C[C@@H](Oc1cc(-n2cnc3ccc(OCC4CCN(C)CC4)cc32)sc1C(N)=O)c1ccccc1Cl | 3.5
9 | Fc1ccc(-c2ncn(C3CCNCC3)c2-c2ccnc(Oc3ccc4c(c3)OCO4)n2)cc1 | 3.43
10 | CCS(=O)(=O)c1ccc(OC)c(Nc2ncc(-c3cccc(-c4ccccc4F)c3)o2)c1 | 1.57
11 | CN(c1ccc(NC(=O)Nc2c(Cl)cccc2Cl)cc1)c1ccnc(Nc2cccc(CS(C)(=O)=O)c2)n1 | 1.9
12 | O=C(NCC1CC1)c1ccc(-c2cccc(C(=O)NC3CC3)c2)cc1 | 1.23
13 | COc1ccc2cc(-c3c(-c4ccncc4)nc(-c4ccc(S(C)(=O)=O)cc4C)n3C)ccc2c1 | 5.61
14 | NC(=O)c1ccc(Oc2nccc(-c3c(-c4ccc(F)cc4)ncn3C3CCNCC3)n2)cc1 | 5.65
15 | Nc1nccc(-c2c(-c3ccc(F)cc3)ncn2C2CCC(O)CC2)n1 (stereo not drawn) | -0.66
16 | COc1cc2ncn(-c3cc(OCCc4ccccc4)c(C(N)=O)s3)c2cc1OC | 1.3
17 | Cc1ccc(NC(=O)c2ccoc2)cc1-c1ccc(C(=O)NCC2CC2)cc1 | 1.21

Row | Structure (SMILES) | inhibition [%]
18 | COc1cc(Nc2ncc(-c3ccccc3)o2)cc(OC)c1OC | -0.12
19 | O=C(Nc1n[nH]c2nc(-c3ccc(O)cc3)c(Br)cc12)C1CC1 | 5.14
20 | CCc1nccc2c1nc(-c1nonc1N)n2CC | 2.5
21 | COc1ccc(C2=C(N3CCc4ccccc43)C(=O)NC2=O)cc1 | 1.42
22 | COc1ccc(-c2ccc3c(NC(=O)C4CC4)n[nH]c3n2)cc1 | 0.63
23 | COc1cc2ncn(-c3cc(OCc4ccccc4C(F)(F)F)c(C(C)=O)s3)c2cc1OC | 0.9
24 | Fc1ccc(-c2ncn(C3CCNCC3)c2-c2ccnc(Oc3ccc(Oc4ccccc4)cc3)n2)cc1 | 3.21
25 | COc1cc2ncn(-c3cc(OCc4cccs4)c(C(N)=O)s3)c2cc1OC | 3.73
26 | O=C(Nc1ccc(Oc2ccc3[nH]c(NC(=O)c4ccccc4)nc3c2)cc1)Nc1cc(C(F)(F)F)ccc1F | 1.4
27 | Fc1ccc(-c2nc3n(c2-c2ccncc2)CCS3)cc1 | 2.32
28 | Fc1ccc(-c2ncn(C3CCNCC3)c2-c2ccnc(Oc3ccc(F)c(F)c3)n2)cc1 | 0.9
29 | COc1cccc(/C=N/Nc2ncnc3c2cnn3-c2cccc(OC)c2)c1 | 1.19
30 | C/C(Nc1ccc(S(N)(=O)=O)cc1)=C1/C(=O)Nc2ccccc21 | 0.21
31 | NS(=O)(=O)c1ccc(N/N=C2\C(=O)Nc3ccc(C(=O)NCCCn4ccnc4)cc32)cc1 | 4.37
32 | CN(C)CCOc1ccc(-c2cc(-c3ccc4c(c3)CCC4=NO)c(-c3ccncc3)o2)cc1 | -0.1
33 | COc1ccc2cc(-c3c(-c4ccncc4)nc(-c4ccc([S+](C)[O-])cc4C)n3C)ccc2c1 (stereo not drawn) | 0.02
34 | FC(F)(F)c1cccc(Nc2nccc(-c3cnn4nc(-c5ccccc5)ccc34)n2)c1 | 1.44

The molecules below were run against T1, cGMP-dependent protein kinase 2 (Homo sapiens). Details: at 1 µM.

Row | Structure (SMILES) | inhibition [%]
35 | NC(=O)Cc1ccccc1Oc1nccc(-c2c(-c3ccc(F)cc3)ncn2C2CCNCC2)n1 | 4.38
36 | C[C@@H](Oc1cc(-n2cnc3ccc(OC4CCN(C)CC4)cc32)sc1C(N)=O)c1ccccc1Cl | 4.43
37 | NS(=O)(=O)c1ccc(N/N=C2\C(=O)Nc3ccc(-c4cnco4)cc32)cc1 | 12.7
38 | NS(=O)(=O)c1ccc(Nc2cc(-c3ccc(O)c(F)c3)n[nH]2)cc1 | 0.01
39 | CCS(=O)(=O)c1ccc(OC)c(Nc2ncc(-c3ccccc3Cl)o2)c1 | 2.95
40 | COc1cc(Nc2ncc3c(C)nc(-c4cccc(C(F)(F)F)c4)n3n2)cc(OC)c1OC | 6.16
41 | Cc1ccc(C(=O)NC2CCC2)cc1-c1ccc(C(=O)NCC2CC2)cc1 | 3.54
42 | C[C@@H](Oc1cc(-n2cnc3ccc(OCC4CCN(C)CC4)cc32)sc1C(N)=O)c1ccccc1Cl | 7.56
43 | Fc1ccc(-c2ncn(C3CCNCC3)c2-c2ccnc(Oc3ccc4c(c3)OCO4)n2)cc1 | 2.62
44 | CCS(=O)(=O)c1ccc(OC)c(Nc2ncc(-c3cccc(-c4ccccc4F)c3)o2)c1 | 2.1
45 | CN(c1ccc(NC(=O)Nc2c(Cl)cccc2Cl)cc1)c1ccnc(Nc2cccc(CS(C)(=O)=O)c2)n1 | 3.22
46 | O=C(NCC1CC1)c1ccc(-c2cccc(C(=O)NC3CC3)c2)cc1 | 0.42
47 | COc1ccc2cc(-c3c(-c4ccncc4)nc(-c4ccc(S(C)(=O)=O)cc4C)n3C)ccc2c1 | 6.44
48 | NC(=O)c1ccc(Oc2nccc(-c3c(-c4ccc(F)cc4)ncn3C3CCNCC3)n2)cc1 | 6.43
49 | Nc1nccc(-c2c(-c3ccc(F)cc3)ncn2C2CCC(O)CC2)n1 (stereo not drawn) | -0.24
50 | COc1cc2ncn(-c3cc(OCCc4ccccc4)c(C(N)=O)s3)c2cc1OC | 2.13
51 | Cc1ccc(NC(=O)c2ccoc2)cc1-c1ccc(C(=O)NCC2CC2)cc1 | 1.02

Row | Structure (SMILES) | inhibition [%]
52 | COc1cc(Nc2ncc(-c3ccccc3)o2)cc(OC)c1OC | 1.47
53 | O=C(Nc1n[nH]c2nc(-c3ccc(O)cc3)c(Br)cc12)C1CC1 | 27.8
54 | CCc1nccc2c1nc(-c1nonc1N)n2CC | 21.1
55 | COc1ccc(C2=C(N3CCc4ccccc43)C(=O)NC2=O)cc1 | 4.94
56 | COc1ccc(-c2ccc3c(NC(=O)C4CC4)n[nH]c3n2)cc1 | 0.65
57 | COc1cc2ncn(-c3cc(OCc4ccccc4C(F)(F)F)c(C(C)=O)s3)c2cc1OC | 0
58 | Fc1ccc(-c2ncn(C3CCNCC3)c2-c2ccnc(Oc3ccc(Oc4ccccc4)cc3)n2)cc1 | 4.62
59 | COc1cc2ncn(-c3cc(OCc4cccs4)c(C(N)=O)s3)c2cc1OC | 6.83
60 | O=C(Nc1ccc(Oc2ccc3[nH]c(NC(=O)c4ccccc4)nc3c2)cc1)Nc1cc(C(F)(F)F)ccc1F | 2.23
61 | Fc1ccc(-c2nc3n(c2-c2ccncc2)CCS3)cc1 | 3.35
62 | Fc1ccc(-c2ncn(C3CCNCC3)c2-c2ccnc(Oc3ccc(F)c(F)c3)n2)cc1 | 4.44
63 | COc1cccc(/C=N/Nc2ncnc3c2cnn3-c2cccc(OC)c2)c1 | 3.17
64 | C/C(Nc1ccc(S(N)(=O)=O)cc1)=C1/C(=O)Nc2ccccc21 | 8.25
65 | NS(=O)(=O)c1ccc(N/N=C2\C(=O)Nc3ccc(C(=O)NCCCn4ccnc4)cc32)cc1 | 28.2
66 | CN(C)CCOc1ccc(-c2cc(-c3ccc4c(c3)CCC4=NO)c(-c3ccncc3)o2)cc1 | 11.2
67 | COc1ccc2cc(-c3c(-c4ccncc4)nc(-c4ccc([S+](C)[O-])cc4C)n3C)ccc2c1 (stereo not drawn) | 0.21
68 | FC(F)(F)c1cccc(Nc2nccc(-c3cnn4nc(-c5ccccc5)ccc34)n2)c1 | -1.07
